Each structure is given as a SMILES string. This is part of a sample that, as a whole, favours compounds with a hit. Of some 83,000 tested, about 20% had one in any assay.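 The test compound was applied at a single concentration to cells in 96-well plates for 48 hours, and percent growth was recorded.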 A number with no mark means an inactive call. The source made the active and inactive calls.

In the assay the test system is PC-3 prostate. As to the kind of experiment: NCI-60 one-dose screen, 48 h (100 = growth as untreated, 0 = no growth, -100 = all killed). Particulars: 10 µM unless noted. How it is done:
Growth inhibition of the PC-3 human tumor cell line is measured as a screen for anti-cancer activity. Cells are grown in 96 well plates and exposed to the test compound for 48 hours. Compounds are tested at a single concentration, which is 10^-5 M for most compounds. The reported endpoint is percent growth (GI% or GIPRCNT), where numbers from 0 - 100% represent growth inhibition, and numbers from -100% - 0 represent cell death. For example, a value of 40 represents 60% growth inhibition. A value of 0 means no net growth occurred over the course of the experiment. A value of -40 indicates 40% of cells at the beginning of the experiment died by the end of the experiment. A value of -100 means all cells are dead at the end of the experiment.
NCI-60 Human Tumor Cell Lines Screen was performed using the standard one-dose NCI protocol, which is described in more detail at https://dtp.cancer.gov/discovery_development/nci-60/default.htm.
Compounds with GIPRCNT values below 10 were considered active. Activity score was based on GIPRCNT using the following formula: […]
Score is 0 for GIPRCNT values of 100 or above, 50 for GIPRCNT values of 0, and 100 for GIPRCNT values of -100.
As for `O=c1ccc2nc(C(F)(F)F)nn(-c3ccccc3)c-2c1`, the growth was 84.6%.

Turning to `O[C@@H](c1cc(C(F)(F)F)nc2c(C(F)(F)F)cccc12)[C@H]1CCCCN1`, the growth was 49.4%.

Take `CCN(CC)CCNC(=O)c1ccc(-c2nc3ccc4[nH]ncc4c3c3c2CCCC3)cc1`: the growth was 57.2%.

Turning to `OC(c1ccccc1)(c1ccccc1)c1ccccc1-c1ccccc1`, the growth was 86%.

For the compound `O=C1/C=C/[C@@H](O)[C@@H]2C[C@@H](O)C[C@H]2/C=C/CCC[C@H](CCOCc2ccccc2)O1`, the growth was 16.5%.

As for `Cc1ccccc1OCC(O)COc1ccccc1C`, the growth was 94.8%.

Consider `Fc1ccc2c(c1)c(-c1nc(-c3c[nH]c4ncccc34)cs1)cn2CCCN1CCOCC1`, for which the growth is 31.9%.

For the compound `CCOC(=O)c1c(NC(=O)c2ccc(C(C)(C)C)cc2)sc2cc(O)ccc12`, the growth is 105%.

With `CCn1cc(C(=O)NN=C2CCCCCC2)c(=O)c2ccc(C)nc21`, the growth is 82.7%.

Consider `Cc1ccc(/C=C/C(=O)c2ccc(NC(=O)CSc3nc4c([nH]3)c(=O)n(C)c(=O)n4C)cc2)c(C)c1`, for which the growth was 49.3%.

For `CCOC(=O)c1cn2ncnc(Oc3ccc(NC(=O)NC4CC4)c(F)c3)c2c1C`, the growth is 87.7%.

On to `Cc1ncc(C(=O)Nc2ccc(CN3CCN(C)CC3)c(C(F)(F)F)c2)cc1C#Cc1cnc(N)c2ccncc12`, for which the growth is -50.6% (active).

As to `Cc1ccc(O)c(NC(=O)c2ccc(CNc3ccnc(C(F)(F)F)c3)cc2)c1`, the growth is 78.8%.

As for `C[Se]C(=O)CC1=C2C=C(F)C=CC2/C(=C\c2ccc(S(C)=O)cc2)C1C` (stereo not given), the growth was 20.4%.

Turning to `CCN1C(=O)N(CC)C2C1NN=c1s/c(=C\c3ccccc3Br)c(=O)n12` (stereo not given), the growth was 23.2%.

In the case of `O=C(CSc1nc2ccc([N+](=O)[O-])cc2[nH]1)Nc1cccc([N+](=O)[O-])c1`, the growth is 44.8%.

In the case of `Cc1cc(N2CCN(C)CC2)nc(NCc2cc(Nc3ccnc4cc(Cl)ccc34)ccc2F)n1`, the growth was 28.6%.

Turning to `COc1cc2oc(-c3cccc(NC(=O)c4ccc5c(c4)OCO5)c3)cc(=O)c2c(OC)c1OC`, the growth was -12% (active).

Turning to `CCOC(=O)c1ccc2c(c1)c1c(C)c3ccncc3c(C)c1n2C`, the growth is 10.8%.

In the case of `Cc1ccc(C(=O)c2ccc(CC(=O)N/N=C/c3ccc(O)cc3O)n2C)cc1`, the growth was 61.1%.

As for `CC(=O)c1cc(-c2ccccc2N)n(-c2ccc3c(c2)OCO3)c1C`, the growth is 30.1%.

Regarding `COc1ccc(Cc2nnc(Nc3nc4ccccc4s3)s2)cc1`, the growth is 108%.

Turning to `O=C1NC(=Nc2ccc(O)cc2)S/C1=C\c1cccs1`, the growth was -1.89% (active).

In the case of `COc1ccc(C(c2cc(OC)c(OC)c(OC)c2)N2CCN(Cc3ccccc3)CC2)cc1` (stereo not given), the growth is 59.3%.

For `Cn1ccnc1C(=O)/C=C/c1ccc(C(=O)Nc2ccc(F)cc2)cc1`, the growth is 22.2%.

Turning to `COc1ccc(-c2oc(=O)ccc2-c2cc(OC)c(OC)c(OC)c2)cc1O`, the growth is 38.1%.

`COc1ccc(Cn2cc(C(=O)N=Nc3c(O)[nH]c4c(Cl)cccc34)nn2)cc1`: the growth was 96.7%.

For `O=C(O)C1CN(c2cccc(Cl)c2)N(c2cccc(Cl)c2)C1=O` (stereo not given), the growth is 94.6%.

For `COc1cc2c(c(OC)c1OC)C(=O)N[C@@H]1[C@@H](O)[C@@H](O)[C@H](O)C[C@@H]21`, the growth is 96.5%.

On to `COc1cc2cc(Oc3ccc(NC(=O)Nc4ccccc4)cc3)c(C)nc2cc1OCCN1CCCCC1`, for which the growth is 82.7%.

In the case of `COc1cc(OC)cc(C2C(C#N)=C(N)Oc3c2ccc2ccc(O)cc32)c1` (stereo not given), the growth is 17.6%.

As for `C=NNc1ccccc1`, the growth was 63.8%.

`CCc1ccc(CCC(=O)Nc2ncc(Cc3ccc(Cl)cc3)s2)o1`: the growth was 29.3%.

For `Cn1cc(C(=O)c2nc(-c3c[nH]c4ccc(Br)cc34)no2)c2cc(Br)ccc21`, the growth is 39.3%.

Consider `Oc1c(I)cc(-c2nc3ccccc3s2)cc1CN(Cc1ccccn1)Cc1ccccn1`, for which the growth was 28.3%.

`CCN(CC)CCN(CCN(CC)CC)c1ccccc1`: the growth is 87.4%.

Turning to `CC(C)c1ccc(NC(=O)Nc2ccc(NC(=O)c3ccccc3N)cc2)cc1`, the growth was 47.6%.

As for `CCOC(=O)Nc1nc2ccc(SCC(C)C)cc2s1`, the growth was 36.9%.

With `C=C1C(=O)O[C@H]2[C@H]1CC/C(Cn1cc(-c3cc(C(F)(F)F)cc(C(F)(F)F)c3)nn1)=C\CC[C@@]1(C)O[C@@H]21`, the growth was -81% (active).

As to `CCCCCCCCn1ccc2cc(NC(=O)Cn3cc(CN4CCCCCC4)nn3)ccc21`, the growth was 40%.

Source of the values: PubChem BioAssay (NCI).
